From PubChem BioAssay AID1159580 (chemical genetic matrix, 2015)
Values joined by “and” are separate entries in the source; they are usually repeats but may differ in a detail not shown here. Equal values may be shown once. The whole screen tested about 5,500 compounds, of which about 2,000 (36%) were called active. Inconclusive results (about 18%) are left out. Rule as the data show it: active = normalized growth mostly below about 0.91 (no sharp cut-off); inconclusive = no clear call, values can overlap the other calls; inactive = mostly above about 0.92. The list shows a part of the results. A structure can be active in one record and inactive in another.

Test: chemical genetic growth profiling, strain panel (AID 1159580);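 also: tested at 20 µM; growth read once vehicle control cultures reached saturation at 30 °C; 1 = growth at the plate median or of vehicle wells; lower values mean less growth of the strain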
Conditions: growth OD

CCN(CC)CCCC(C)Nc1c2ccc(Cl)cc2nc2ccc(OC)cc12 (stereo unspecified)
normalized growth (S. cerevisiae deletion strains, locus YJR075W, strain HOC1, stronger effect = lower value): 0.813 (active) | normalized growth (S. cerevisiae deletion strains, locus YKL009W, strain mrt4, stronger effect = lower value): 0.863 (active) | normalized growth (S. cerevisiae deletion strains, locus YKL068W, stronger effect = lower value): 1 (inactive) | normalized growth (S. cerevisiae deletion strains, locus YKL085W, strain MDH1 (second series), stronger effect = lower value): 0.93 (active) | normalized growth (S. cerevisiae deletion strains, locus YKL085W, strain MDH1, stronger effect = lower value): 0.93 (active) | normalized growth (S. cerevisiae deletion strains, locus YKL160W, strain elf1, stronger effect = lower value): 0.931 (inactive) | normalized growth (S. cerevisiae deletion strains, locus YKL190W, strain CNB1, stronger effect = lower value): 0.79 (active) | normalized growth (S. cerevisiae deletion strains, locus YKR001C, strain vps1, stronger effect = lower value): 0.616 (active) | normalized growth (S. cerevisiae deletion strains, locus YKR026C, strain gcn3, stronger effect = lower value): 1.04 (inactive) | normalized growth (S. cerevisiae deletion strains, locus YKR091W, strain srl3, stronger effect = lower value): 1.02 (inactive) | normalized growth (S. cerevisiae deletion strains, locus YLL001W, strain dnm1, stronger effect = lower value): 0.902 (active) | normalized growth (S. cerevisiae deletion strains, locus YLL026W, stronger effect = lower value): 1.02 (inactive) | normalized growth (S. cerevisiae deletion strains, locus YLL041C, strain sdh2, stronger effect = lower value): 1.03 (inactive) | normalized growth (S. cerevisiae deletion strains, locus YLR027C, strain aat2, stronger effect = lower value): 0.964 (inactive) | normalized growth (S. cerevisiae deletion strains, locus YLR039C, strain RIC1, stronger effect = lower value): 0.949 (inactive) | normalized growth (S. cerevisiae deletion strains, locus YLR058C, strain SHM2, stronger effect = lower value): 0.524 (active) | normalized growth (S. cerevisiae deletion strains, locus YLR102C, strain apc9, stronger effect = lower value): 0.855 (active) | normalized growth (S. cerevisiae deletion strains, locus YLR113W, strain HOG1, stronger effect = lower value): 0.741 (active) | normalized growth (S. cerevisiae deletion strains, locus YLR221C, strain rsa3, stronger effect = lower value): 0.993 (inactive) | normalized growth (S. cerevisiae deletion strains, locus YLR258W, strain gsy2, stronger effect = lower value): 0.954 (inactive) | normalized growth (S. cerevisiae deletion strains, locus YLR262C, strain YPT6 (second series), stronger effect = lower value): 0.992 (inactive) | normalized growth (S. cerevisiae deletion strains, locus YLR262C, strain YPT6, stronger effect = lower value): 0.945 (inactive) | normalized growth (S. cerevisiae deletion strains, locus YLR268W, strain sec22, stronger effect = lower value): 0.717 (active) | normalized growth (S. cerevisiae deletion strains, locus YLR320W, strain mms22, stronger effect = lower value): 0.973 (inactive) | normalized growth (S. cerevisiae deletion strains, locus YLR330W, strain CHS5, stronger effect = lower value): 0.883 (active) | normalized growth (S. cerevisiae deletion strains, locus YLR342W, strain FKS1 (second series), stronger effect = lower value): 0.632 (active) | normalized growth (S. cerevisiae deletion strains, locus YLR342W, strain FKS1, stronger effect = lower value): 1.01 (inactive) | normalized growth (S. cerevisiae deletion strains, locus YLR357W, strain rsc2, stronger effect = lower value): 1.07 (inactive) | normalized growth (S. cerevisiae deletion strains, locus YLR370C, strain arc18, stronger effect = lower value): 0.955 (inactive) | normalized growth (S. cerevisiae deletion strains, locus YLR371W, strain rom2, stronger effect = lower value): 0.93 (inactive) | normalized growth (S. cerevisiae deletion strains, locus YLR384C, strain iki3, stronger effect = lower value): 1.04 (inactive) | normalized growth (S. cerevisiae deletion strains, locus YLR418C, strain cdc73, stronger effect = lower value): 0.959 (inactive) | normalized growth (S. cerevisiae deletion strains, locus YML016C, strain PPZ1, stronger effect = lower value): 1.01 (inactive) | normalized growth (S. cerevisiae deletion strains, locus YML032C, strain rad52, stronger effect = lower value): 0.544 (active) | normalized growth (S. cerevisiae deletion strains, locus YML120C, strain ndi1, stronger effect = lower value): 0.995 (inactive) | normalized growth (S. cerevisiae deletion strains, locus YML124C, strain tub3, stronger effect = lower value): 0.858 (active) | normalized growth (S. cerevisiae deletion strains, locus YMR058W, strain fet3, stronger effect = lower value): 0.961 (inactive) | normalized growth (S. cerevisiae deletion strains, locus YMR078C, strain ctf18, stronger effect = lower value): 0.954 (inactive) | normalized growth (S. cerevisiae deletion strains, locus YMR125W, strain sto1, stronger effect = lower value): 0.989 (inactive) | normalized growth (S. cerevisiae deletion strains, locus YMR129W, stronger effect = lower value): 1.04 (inactive) | normalized growth (S. cerevisiae deletion strains, locus YMR205C, strain PFK2, stronger effect = lower value): 0.973 (inactive) | normalized growth (S. cerevisiae deletion strains, locus YMR223W, strain ubp8, stronger effect = lower value): 0.508 (active) | normalized growth (S. cerevisiae deletion strains, locus YMR231W, strain pep5, stronger effect = lower value): 1.02 (inactive) | normalized growth (S. cerevisiae deletion strains, locus YMR263W, strain SAP30, stronger effect = lower value): 0.948 (inactive) and 0.979 (inactive) | normalized growth (S. cerevisiae deletion strains, locus YMR307W, strain GAS1, stronger effect = lower value): 1.15 (inactive) and 0.985 (inactive) | normalized growth (S. cerevisiae deletion strains, locus YNL067W, strain RPL9B, stronger effect = lower value): 0.703 (active) | normalized growth (S. cerevisiae deletion strains, locus YNL071W, strain lat1, stronger effect = lower value): 1.02 (inactive) | normalized growth (S. cerevisiae deletion strains, locus YNL128W, strain TEP1, stronger effect = lower value): 0.743 (active) and 0.988 (inactive) | normalized growth (S. cerevisiae deletion strains, locus YNL153C, strain GIM3, stronger effect = lower value): 0.819 (active) | normalized growth (S. cerevisiae deletion strains, locus YNL175C, strain NOP13, stronger effect = lower value): 0.992 (inactive) | normalized growth (S. cerevisiae deletion strains, locus YNL183C, strain NPR1, stronger effect = lower value): 0.644 (active) | normalized growth (S. cerevisiae deletion strains, locus YNL197C, strain WHI3, stronger effect = lower value): 1 (inactive) | normalized growth (S. cerevisiae deletion strains, locus YNL209W, strain ssb2, stronger effect = lower value): 0.985 (inactive) | normalized growth (S. cerevisiae deletion strains, locus YNL224C, strain SQS1, stronger effect = lower value): 0.959 (inactive) | normalized growth (S. cerevisiae deletion strains, locus YNL233W, strain BNI4, stronger effect = lower value): 0.756 (active) | normalized growth (S. cerevisiae deletion strains, locus YNL248C, strain rpa49, stronger effect = lower value): 1.01 (inactive) | normalized growth (S. cerevisiae deletion strains, locus YNL250W, strain rad50, stronger effect = lower value): 0.952 (inactive) | normalized growth (S. cerevisiae deletion strains, locus YNL271C, strain bni1, stronger effect = lower value): 1.02 (inactive) | normalized growth (S. cerevisiae deletion strains, locus YNL298W, strain CLA4, stronger effect = lower value): 1 (inactive) | normalized growth (S. cerevisiae deletion strains, locus YNL307C, strain MCK1, stronger effect = lower value): 0.622 (active) | normalized growth (S. cerevisiae deletion strains, locus YNL322C, strain KRE1 (second series), stronger effect = lower value): 1.01 (inactive) | normalized growth (S. cerevisiae deletion strains, locus YNL322C, strain KRE1, stronger effect = lower value): 0.794 (active) | normalized growth (S. cerevisiae deletion strains, locus YNR049C, strain mso1, stronger effect = lower value): 1.04 (inactive) | normalized growth (S. cerevisiae deletion strains, locus YNR052C, strain pop2, stronger effect = lower value): 0.821 (active) | normalized growth (S. cerevisiae deletion strains, locus YOL006C, strain TOP1, stronger effect = lower value): 0.847 (inactive) | normalized growth (S. cerevisiae deletion strains, locus YOL012C, strain htz1): 2.88 [resistant] (active) | normalized growth (S. cerevisiae deletion strains, locus YOL147C, strain pex11, stronger effect = lower value): 0.6 (active) | normalized growth (S. cerevisiae deletion strains, locus YOR001W, strain rrp6, stronger effect = lower value): 0.966 (inactive) | normalized growth (S. cerevisiae deletion strains, locus YOR061W, strain CKA2, stronger effect = lower value): 0.71 (active) | normalized growth (S. cerevisiae deletion strains, locus YOR069W, strain VPS5, stronger effect = lower value): 0.848 (active) | normalized growth (S. cerevisiae deletion strains, locus YOR070C, strain gyp1, stronger effect = lower value): 0.985 (inactive) | normalized growth (S. cerevisiae deletion strains, locus YOR080W, strain dia2, stronger effect = lower value): 1.03 (inactive) | normalized growth (S. cerevisiae deletion strains, locus YOR083W, strain WHI5 (second series), stronger effect = lower value): 0.955 (inactive) | normalized growth (S. cerevisiae deletion strains, locus YOR083W, strain WHI5, stronger effect = lower value): 0.97 (inactive) | normalized growth (S. cerevisiae deletion strains, locus YOR106W, strain vam3, stronger effect = lower value): 0.916 (inactive) | normalized growth (S. cerevisiae deletion strains, locus YOR136W, strain idh2, stronger effect = lower value): 0.928 (inactive) | normalized growth (S. cerevisiae deletion strains, locus YOR144C, strain elg1, stronger effect = lower value): 0.776 (active) | normalized growth (S. cerevisiae deletion strains, locus YOR184W, strain ser1, stronger effect = lower value): 0.59 (active) | normalized growth (S. cerevisiae deletion strains, locus YOR231W, strain MKK1, stronger effect = lower value): 0.686 (active) | normalized growth (S. cerevisiae deletion strains, locus YOR265W, strain rbl2, stronger effect = lower value): 1.02 (inactive) | normalized growth (S. cerevisiae deletion strains, locus YOR270C, strain vph1, stronger effect = lower value): 0.996 (inactive) | normalized growth (S. cerevisiae deletion strains, locus YOR290C, strain snf2, stronger effect = lower value): 0.8 (active) | normalized growth (S. cerevisiae deletion strains, locus YOR316C, strain cot1, stronger effect = lower value): 0.751 (active) | normalized growth (S. cerevisiae deletion strains, locus YPL051W, strain arl3, stronger effect = lower value): 0.961 (inactive) | normalized growth (S. cerevisiae deletion strains, locus YPL055C, strain LGE1, stronger effect = lower value): 0.746 (active) | normalized growth (S. cerevisiae deletion strains, locus YPL078C, strain atp4, stronger effect = lower value): 0.936 (inactive) | normalized growth (S. cerevisiae deletion strains, locus YPL106C, strain sse1, stronger effect = lower value): 0.984 (inactive) | normalized growth (S. cerevisiae deletion strains, locus YPL240C, strain hsp82, stronger effect = lower value): 0.998 (inactive) | normalized growth (S. cerevisiae deletion strains, locus YPL241C, strain CIN2, stronger effect = lower value): 0.914 (active) | normalized growth (S. cerevisiae deletion strains, locus YPL256C, strain CLN2, stronger effect = lower value): 0.797 (active) | normalized growth (S. cerevisiae deletion strains, locus YPR119W, strain clb2, stronger effect = lower value): 0.946 (inactive) | normalized growth (S. cerevisiae deletion strains, locus YPR141C, strain kar3, stronger effect = lower value): 1.04 (inactive) | normalized growth (S. cerevisiae deletion strains, locus YPR163C, strain tif3, stronger effect = lower value): 1.02 (inactive) | normalized growth (S. cerevisiae deletion strains, locus YPR167C, strain met16, stronger effect = lower value): 0.866 (active) | normalized growth (S. cerevisiae deletion strains, strain wtn01, stronger effect = lower value): 0.665 (active) | normalized growth (S. cerevisiae strains, strain wild type, stronger effect = lower value): 0.755 (active)
